PfM18AAP inh-1 = PfM18AAP inhibitors, malaria aminopeptidase, primary screen, biochemical, QFRET, recombinant enzyme | M18 aspartyl aminopeptidase (Plasmodium falciparum 3D7) | H-Glu-NHMec fluorogenic cleavage | inhibition, % at 7.35 µM | 1.2% of 290,000 active | AID 1822, 2009;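 active means inhibition above the campaign mean inhibition over all tested compounds plus 3 SD, cut at about 28% in these data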;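 further: 0% = plate median of test compound wells and 100% = 2 mM ZnCl2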
PERK inh = block of dimerizer-induced PERK translation repression, primary screen, PERK inhibitor project, CHO PERK-DD cells, SEAP luminescence, HTS; inhibition, % at 5.6 µM; 0.17% of 220,000 active; Eukaryotic translation initiation factor 2-alpha kinase 3 (Homo sapiens), Q9NZJ5; AID 1416, 2008; CHO PERK-DD fusion, SEAP luminescence translation reporter;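 active means inhibition above the mean inhibition of all tested compounds plus 3 SD, set separately per screening campaign, cut at about 2.9% in these data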;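 further: PERK kinase domain activated by AP20187 dimerizer at 100 nM; 0% = DMSO with dimerizer and 100% = rapamycin at 8.4 µM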
Target sequence (Q9NZJ5 whole entry, looked up, the tested form may be a part): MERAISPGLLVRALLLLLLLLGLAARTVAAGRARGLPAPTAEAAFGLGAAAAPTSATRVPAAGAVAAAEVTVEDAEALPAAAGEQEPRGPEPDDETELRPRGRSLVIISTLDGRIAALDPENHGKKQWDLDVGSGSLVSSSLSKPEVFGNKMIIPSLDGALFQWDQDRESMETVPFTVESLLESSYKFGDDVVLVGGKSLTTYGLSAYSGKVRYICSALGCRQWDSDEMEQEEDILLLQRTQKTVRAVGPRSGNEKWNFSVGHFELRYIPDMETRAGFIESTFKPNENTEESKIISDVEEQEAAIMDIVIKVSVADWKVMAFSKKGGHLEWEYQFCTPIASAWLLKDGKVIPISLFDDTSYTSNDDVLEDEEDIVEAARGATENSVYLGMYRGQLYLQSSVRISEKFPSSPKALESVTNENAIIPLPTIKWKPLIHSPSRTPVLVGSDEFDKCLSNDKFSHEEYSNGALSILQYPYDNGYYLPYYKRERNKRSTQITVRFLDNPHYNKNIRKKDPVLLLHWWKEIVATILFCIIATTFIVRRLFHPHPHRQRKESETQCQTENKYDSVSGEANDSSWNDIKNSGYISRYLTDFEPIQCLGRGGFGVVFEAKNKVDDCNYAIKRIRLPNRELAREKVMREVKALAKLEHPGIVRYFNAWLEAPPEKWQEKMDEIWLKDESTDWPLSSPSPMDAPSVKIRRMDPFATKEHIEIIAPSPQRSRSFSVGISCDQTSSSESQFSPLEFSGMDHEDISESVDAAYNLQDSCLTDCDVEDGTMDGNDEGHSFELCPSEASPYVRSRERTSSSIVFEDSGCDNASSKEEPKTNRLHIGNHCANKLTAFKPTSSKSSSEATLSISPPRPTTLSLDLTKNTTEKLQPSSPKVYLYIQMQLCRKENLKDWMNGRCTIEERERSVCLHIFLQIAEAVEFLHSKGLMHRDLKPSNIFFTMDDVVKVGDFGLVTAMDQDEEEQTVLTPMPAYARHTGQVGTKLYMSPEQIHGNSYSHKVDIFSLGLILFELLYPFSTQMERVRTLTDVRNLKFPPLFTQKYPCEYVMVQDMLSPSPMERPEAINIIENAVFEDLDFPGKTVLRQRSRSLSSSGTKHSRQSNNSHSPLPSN
PABP polyA inh = PABP poly(A) RNA binding inhibitors, primary screen, biochemical, fluorescence polarization, uHTS; Polyadenylate-binding protein 1 (Homo sapiens), P11940; inhibition, % at 35 µM; 1% of 290,000 active; AID 2014, 2009;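 further: calls also rest on retests at 20 µM and on dose response follow-up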
MLLE-PAM2 inh = inhibitors of PABP1 MLLE–PAM2 peptide binding, primary screen, biochemical, fluorescence polarization, FITC-PAM2, GST-MLLE; Polyadenylate-binding protein 1 (Homo sapiens), P11940; inhibition, % at 20 µM; 0.36% of 360,000 active; in the data active means inhibition above about 35%, passing the limit was not always enough;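 further: plate controls were DMSO wells with GST-MLLE for no effect and wells lacking GST-MLLE protein for full effect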
eIF4E-4G inh = eIF4E–eIF4G protein interaction inhibitors, primary screen, biochemical, uHTS, TR-FRET, eIF4GI fragment; TR-FRET eIF4E-eIF4GI(517-606) binding, 2 h; AID 782, 2007; inhibition, % at 21.7 µM; 0.37% of 220,000 active;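 active means inhibition above about 30%, limit read from the data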;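 further: 0% = full FRET control wells and 100% = background wells lacking eIF4GI fragment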
eIF4H FP inh = human eIF4H binding inhibitors, primary screen, translation initiation inhibitor project, biochemical, uHTS, fluorescence polarization; Eukaryotic translation initiation factor 4H (Homo sapiens), Q15056; eIF4H fluorescence polarization binding assay; inhibition, % at 35 µM; 0.94% of 290,000 active;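 further: calls also rest on retests at 20 µM and on dose response follow-up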
PfM18AAP inh-2 = PfM18AAP inhibitors, malaria aminopeptidase, confirmation, biochemical, QFRET, recombinant enzyme, triplicate; shares compounds with PfM18AAP inh-1; H-Glu-NHMec fluorogenic cleavage; inhibition, % at 7.35 µM; 28% of 2,400 active; AID 2170, 2009;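 active means mean inhibition over replicate wells above the hit cutoff set for the earlier primary screen, cut at about 29% in these data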;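 further: 0% = median of test compound wells and 100% = 2 mM ZnCl2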
CTSL1 counter = cathepsin L1 inhibitors, retest, confirmation, counter-screen for PFM18AAP inhibitor project, biochemical, QFRET, triplicate | purified cathepsin L1, Z-Leu-Arg-MCA fluorescence | inhibition, % at 5.96 µM | shares compounds with PfM18AAP inh-1 | AID 2178, 2009 | 2,400 tested, under 10 active;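 active means average inhibition across replicates above the hit cutoff set in the earlier primary screen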;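 further: 0% = median of test compound wells and 100% = Z-Phe-Ala-diazomethylketone 1 µM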
The depositor's hits bear a star; ? = inconclusive; nt = no result shown. Hits are enriched below; roughly 2.4% of the tested compounds scored in any of these assays. Unless noted, how the calls were made is not given here.

SMILES | PfM18AAP inh-1 | PERK inh | PABP polyA inh | MLLE-PAM2 inh | eIF4E-4G inh | eIF4H FP inh | PfM18AAP inh-2 | CTSL1 counter
O=S(=O)(Nc1ccc(Cl)nn1)c1ccccc1 | -2 | 1 | -3 | 5 | 1 | -4 | nt | nt
S=c1nc(C2COc3ccccc3O2)[nH][nH]1 (centres undefined) | 35* | 0 | -6 | 29 | 6 | 6 | 26 | 2
Cc1ccc(C2=NN(C(=O)CSc3nnnn3C)C(c3ccco3)C2)cc1 (centres undefined) | nt | nt | nt | -2 | nt | nt | nt | nt
O=c1c(OC2OC(CO)C(O)C(O)C2O)c(-c2ccc(O)c(O)c2)oc2cc(O)cc(O)c12 (centres undefined) | 62* | 1 | 6 | 2 | 2 | 6 | 46* | 1
Oc1ccc(/C=N/N(c2ccccc2)c2ccccc2)cc1O | 67* | nt | 10 | -9 | nt | 20 | 42* | -8
N#CC1=C(N)OC2=C(CC/C2=C\c2ccccc2)C1c1ccccc1 (centres undefined) | 3 | 0 | ? | 73 | 0 | ? | nt | nt
CCn1c(/C=N/n2cnnc2)nc2ccccc21 | 48* | 1 | -1 | 18 | 0 | 3 | -42 | -5
CCc1nnc(NC(=O)CSc2nnc(-c3ccccc3O)o2)s1 | 34* | 0 | 8 | 6 | -2 | 3 | -17 | -3
CC(=O)N1C(=O)C2(NCC(C)N2)c2ccccc21 (centres undefined) | nt | nt | nt | 8 | nt | nt | nt | nt
COc1ccc(/C=N/Nc2cc(C)nc(NS(=O)(=O)c3ccc(C)cc3)n2)cc1 | 23 | 0 | -8 | 10 | 4 | -5 | nt | nt
O=C(Nc1ccccc1F)NC1CCN(Cc2nnnn2Cc2ccc(F)cc2)CC1 | -3 | -1 | -13 | 5 | -15 | 6 | nt | nt
Nc1ccc(C(=O)Oc2ccc([N+](=O)[O-])cc2)c(O)c1 | 19 | 0 | 16 | nt | 4 | 17 | -52 | -3
Nc1cc(C(F)(F)F)ccc1C(=O)O | -9 | 0 | 1 | 0 | 3 | 2 | nt | nt
Oc1ccc(/C=N/N(c2ccccc2)c2ccccc2)c(O)c1O | 48* | nt | nt | -7 | nt | nt | -15 | -8
O=C(Nc1ccc2c(c1)OCCO2)NC1(C(F)(F)F)Oc2ccccc2O1 | 59* | 0 | 6 | 13 | 3 | -4 | 16 | 5
COc1ccc(OC)c(/C=N/n2c(COc3ccccc3)n[nH]c2=S)c1 | 20 | nt | 4 | -50 | nt | -8 | nt | nt
CCc1ccc(OCC(=O)N2CC(C(N)=O)Oc3ccccc32)cc1 (centres undefined) | 0 | nt | -3 | 6 | nt | -6 | nt | nt
Cc1[nH]c2nc3ccccc3n2c(=O)c1CCC(C)C | 2 | nt | 10 | 1 | nt | -3 | nt | nt
Cc1nc(C)c(C(=O)O)c(-c2cccs2)c1C(=O)O | -6 | 1 | -6 | 4 | -5 | -4 | nt | nt
OCCN1CCN(C(=S)c2ccc(Cl)c(Cl)c2)CC1 | 49* | 1 | 12 | 29 | -3 | -2 | 5 | -5
O=C(Nc1ccc(C(=O)O)cc1)/C(=C\c1ccco1)NC(=O)c1ccco1 | 32* | nt | 8 | 2 | nt | 15 | -44 | 1
C=CC(=O)N1CCCC(Nc2nc(Nc3ccc(N(C)C(=O)CC)cc3C)nc3nc[nH]c23)C1 (centres undefined) | nt | nt | nt | -6 | nt | nt | nt | nt
COCCCN(C(=S)NC(=O)c1ccc(C(C)(C)C)cc1)c1c(N)n(Cc2ccccc2)c(=O)[nH]c1=O | 1 | 0 | -3 | 38 | 3 | -8 | nt | nt
NNC(=O)c1sc2nc(N3CCOCC3)c3c(c2c1N)CCCC3 | -2 | -2 | 7 | 5 | -1 | 8 | nt | nt
CC1(C)OC2C(CO)OC(n3cnc4c(=S)nc[nH]c43)C2O1 (centres undefined) | 32* | 0 | -5 | 18 | 2 | -2 | -30 | -5
SMILES | PfM18AAP inh-1 | PERK inh | PABP polyA inh | MLLE-PAM2 inh | eIF4E-4G inh | eIF4H FP inh | PfM18AAP inh-2 | CTSL1 counter
Cn1c(SCC(=O)N2CCOCC2)nnc1-c1cccc(NC(=O)c2ccccc2)c1 | -7 | 0 | nt | -111 | 0 | nt | nt | nt
COc1cc(C(C[N+](=O)[O-])c2c(C)cc3ccccn23)ccc1O (centres undefined) | 40* | nt | 24 | 9 | nt | 26 | -13 | 0
Nc1c(C(=O)N2CCOCC2)sc2nc(N3CCOCC3)c3c(c12)CCCC3 | 37* | 2 | 3 | 15 | -4 | -6 | 10 | 1
O=C(CCN1CCOCC1)c1ccccc1 | 0 | 1 | 13 | 30 | 9 | 3 | nt | nt
C=CCn1c(C)nnc1SCC(=O)N1CCN(S(=O)(=O)c2ccccc2)CC1 | 2 | 0 | 3 | 3 | -4 | -3 | nt | nt
Cc1ccc(/C=N/Nc2cn[nH]c(=O)n2)o1 | 48* | 0 | ? | -7 | 3 | ? | 5 | 3
CC1(C)OC2C(CO)OC(n3cnc4c(=S)nc(N)[nH]c43)C2O1 (centres undefined) | nt | nt | nt | 23 | nt | nt | nt | nt
C/C(=N\Nc1ccc2nncn2n1)c1ccc(Br)s1 | 50* | 0 | 0 | -3 | 4 | -7 | -29 | 3
Nc1c(C(=O)O)ccc2c1C(=O)c1ccccc1C2=O | -6 | 1 | 32 | 13 | 0 | 4 | nt | nt
O=C(Nc1ccc2c(c1)OCO2)NC1(C(F)(F)F)Oc2ccccc2O1 | 57* | 0 | -2 | 5 | 2 | 1 | 18 | 0
O=C(CSc1nc2ccccc2s1)Nn1cnnc1 | 69* | 1 | 4 | 36 | 8 | -9 | 57* | 3
CCc1nc2ccc(C(=O)NCCCn3ccnc3)cn2c1N(C)C(=O)c1cccc(OC)c1 | nt | nt | nt | 15 | nt | nt | nt | nt
C=CC(=O)NCC1OCCc2ccccc21 (centres undefined) | -1 | 1 | -1 | 5 | 3 | 0 | nt | nt
CCOc1ccc(N(CC(=O)N/N=C(\C)c2cccc(NC(C)=O)c2)S(=O)(=O)c2ccccc2)cc1 | -2 | nt | -3 | -10 | nt | -7 | nt | nt
O=C(CSc1nc2c(c(=O)n1-c1ccc(Cl)cc1)SCC2)NCc1ccco1 | 9 | 0 | 1 | 6 | 1 | 4 | nt | nt
COc1cc(C(=O)NNc2nc3cc4c(cc3s2)OCO4)cc(OC)c1OC | 41* | 1 | 12 | -106 | 1 | 2 | 16 | -6

Bioassay records: PubChem, several laboratories
